In PubChem BioAssay AID720706 (Broad Institute, 2013):
Out of some 350,000 compounds screened, about 5,500 (1.6%) were called active.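 How the source made its calls: active means significant combined selectivity score with lowered wild-type GFP, culture density cut under 30%, mutant RFP and density less affected; inactive means any of these conditions unmet.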 For the sample, actives were picked, then their nearest neighbours and some compounds at random.

assay: reduced GFP signal of wild-type E. coli, primary screen, bacterial rRNA inhibitor project, GFP/RFP fluorescence, OD600, single point (AID 720706); conditions: E. coli WT GFP vs humanized-ribosome RFP mutants, 24 h; GFP signal change (wild-type ribosome): stronger effect = lower value, DMSO median 0, no signal -100; OD600 change: measured here: OD600 growth, DMSO median 0, no signal -100; RFP signal change: measured here: RFP humanized mutant strains, DMSO median 0, no signal -100, concentration not given here

Structure (SMILES)	GFP signal change (wild-type ribosome)	OD600 change [%]	RFP signal change [%]
O=C(COC(=O)c1ccc([N+](=O)[O-])o1)NC12CC3CC(CC(C3)C1)C2	-30.1% (active)	9.91	3.52
COc1ccccc1NC(=O)N[C@H]1CC[C@@H](CCn2cc(C3(O)CCCC3)nn2)O[C@@H]1CO	-0.097% (inactive)	0.829	-2.3
C=CCn1c(CCc2ccc(OC(C)C)cc2)n[nH]c1=S	-0.285% (inactive)	-0.525	1.11
O=C(Nc1ccccc1F)N[C@H]1CC[C@@H](CCNS(=O)(=O)c2ccc(F)cc2)O[C@@H]1CO	0.53% (inactive)	-4.9	0.665
COc1ccc2c3c([nH]c2c1)[C@H](CO)N(Cc1cccc(F)c1)CC31CCN(CC2CC2)CC1	4.42% (inactive)	4.76	-1.35
CC(=O)N(C)C[C@@H]1Oc2cc(-c3cccnc3)ccc2S(=O)(=O)N([C@@H](C)CO)C[C@H]1C	0.257% (inactive)	-3.4	-4.17
COc1ccc(C(C)(O)c2nc(-c3ccc(C)c(C)c3)cs2)cc1 (stereo not drawn)	-26.3% (inactive)	-43.5	0.438
COc1cccc(CNC(=O)COC(=O)CN2C(=O)NC3(CCCCC3C)C2=O)c1 (stereo not drawn)	3.13% (inactive)	0.95	0.493
CCOc1ccccc1CNS(=O)(=O)c1cc(-c2cc(C)no2)ccc1C	-6.17% (inactive)	-29.1	-15.4
COc1ccc(S(=O)(=O)Nc2ccc3c(c2)CC(=O)N([C@H](C)CO)C[C@H](C)[C@@H](CN(C)C(=O)NC(C)C)O3)cc1	1.06% (inactive)	6.54	-0.682
O=C(O)c1ccc(-n2nc(-c3ccccc3)c3ccccc3c2=O)cc1	2.07% (inactive)	-9.56	-1.61
Fc1cccc(Cl)c1CSc1ccc(-c2ccco2)nn1	-21.1% (active)	-7.59	0.773
c1ccc2sc(NN=C3CCCC3)nc2c1	-34.8% (active)	-19.9	0.135
COc1ccc(OC)c(-c2csc(NC(=O)C3=NNC(=O)CC3)n2)c1	-21.6% (inactive)	-29.6	-5.17
Cc1n[nH]c(=O)nc1N/N=C/c1cccs1	12.5% (inactive)	-10.6	3.52
COc1ccc(C(=O)NC(=S)NC2CCCCC2)cc1	-49.8% (inactive)	-73.1	-12.9
Cc1ccccc1OCCC(=O)OCC(=O)NC(C)c1ccccc1 (stereo not drawn)	-11.5% (inactive)	-7.58	0.763
CCCNC(=O)N(C)C[C@H]1Oc2ncc(-c3cccc(C#N)c3)cc2C(=O)N([C@@H](C)CO)C[C@@H]1C	6.13% (inactive)	2.48	4.15
Cc1ccc(OCCCC(=O)NC(C)c2ccccc2)c(C)c1 (stereo not drawn)	-20.1% (active)	-9.71	4.93
COc1ccc(NC(=O)Nc2ccc3c(c2)C(=O)N([C@H](C)CO)C[C@@H](C)[C@H](CN(C)CC2CCCCC2)OCCCC[C@@H](C)O3)cc1	2.06% (inactive)	-1.06	2.56
CCNC(=O)[C@@H]1[C@@H](CO)[C@@H]2Cn3c(ccc(-c4ccncc4)c3=O)[C@@H]2N1Cc1cc(F)ccc1F	2.37% (inactive)	8.82	1.07

Structure (SMILES)	GFP signal change (wild-type ribosome)	OD600 change [%]	RFP signal change [%]
S=C(c1ccc(-c2ccccc2)o1)N1CCCCC1	-28.2% (active)	-14.7	-0.16
COc1ccc(C)cc1N(CC(=O)NC(C)c1ccccc1)S(C)(=O)=O (stereo not drawn)	7.63% (inactive)	6.56	4.34
Cc1[nH]c2ccccc2c1SCC(=O)Nc1nccs1	-21.9% (active)	-16.9	-2.17
Cc1ccc(CC2S/C(=C(/C#N)C(=O)N3CCOCC3)N(c3ccccc3)C2=O)cc1 (stereo not drawn)	7.88% (inactive)	10.1	-0.528
CN1C(CC(=O)Nc2ccc(Br)cc2)c2ccccc2CC1(C)C (stereo not drawn)	-26.3% (active)	-20.9	-0.455
COc1ccc(S(=O)(=O)N(C)C[C@@H]2OCCCC[C@@H](C)Oc3ccc(NS(C)(=O)=O)cc3C(=O)N([C@H](C)CO)C[C@@H]2C)cc1	2.26% (inactive)	6.89	-2.21
C[C@@H]1CN([C@@H](C)CO)C(=O)c2cc(NC(=O)Nc3ccc(C(F)(F)F)cc3)ccc2O[C@@H]1CN(C)Cc1ccncc1	8.75% (inactive)	-38.7	31.2
COc1ccc(CNC(=O)C[C@@H]2C=C[C@@H](NC(=O)c3ccc4c(c3)OCO4)[C@@H](CO)O2)cc1	3.42% (inactive)	5.74	-0.879
O=C(O)CSCC(=O)Nc1ccc(C(F)(F)F)cc1	9.65% (inactive)	10.9	3.37
COc1ccc(NS(=O)(=O)c2ccc(Oc3c(C#N)cccc3C#N)cc2)cc1	-33% (active)	-6.7	-3.93
CCc1noc(C)c1C(=O)Nc1nc(-c2ccccc2)cs1	-30.7% (active)	-24.6	-5.38
CC(=O)c1cccc(NC(=O)C2CCN(C(=O)c3ccccc3Cl)CC2)c1	0.045% (inactive)	1.11	1.46
Cc1noc(C)c1NC(=O)N(C)C[C@@H]1Oc2ccc(NC(=O)Nc3ccc(F)cc3)cc2C(=O)N([C@H](C)CO)C[C@@H]1C	1.48% (inactive)	1.88	-0.103
Cc1cccc(C)c1NC(=O)CNC(=O)Cc1ccc(Br)cc1	8.56% (inactive)	16.5	-1.39
O=S(=O)(Cc1ccccc1)NCC[C@@H]1CC[C@@H](NS(=O)(=O)c2ccccc2)[C@@H](CO)O1	-0.181% (inactive)	0.151	1.58
COc1ccc(C2CC(c3ccccc3)=NN2C(=O)CSc2nccc(=O)[nH]2)cc1 (stereo not drawn)	5.08% (inactive)	8.39	-0.959
CCOC(=O)C(=Cc1ccccc1)C(=O)c1ccccc1	-45.9% (active)	-44.3	-8.34
COc1ccccc1NC(=O)N[C@H]1CC[C@H](CCNS(=O)(=O)c2ccc(Cl)cc2)O[C@H]1CO	-12.2% (inactive)	-10.8	7.75
CCc1cccc(C)c1N1C(=O)CN(Cc2ccccc2)C1=S	1.91% (inactive)	-44.9	-8.39
O=C1/C(=C/c2ccc(F)cc2)SC(=S)N1CCCC(=O)N1CCCCC1CCO (stereo not drawn)	-19.1% (inactive)	-28.5	-4.34
O=C(c1cccc(F)c1)N1C[C@H]2[C@@H](c3ccccc31)[C@@H](CO)N2C(=O)Cc1ccccc1	2.22% (inactive)	9.86	-2.34

Structure (SMILES)	GFP signal change (wild-type ribosome)	OD600 change [%]	RFP signal change [%]
CCCc1cc(=O)oc2cc(OCC(=O)Nc3ccc(CN4CCOCC4)cc3)c(Cl)cc12	0.107% (inactive)	0.304	-1.17
C[C@@H](O)C#Cc1ccc([C@H]2[C@H]3CN(C(=O)c4ccc5c(c4)OCO5)CCCCN3[C@H]2CO)cc1	3.47% (inactive)	-9	2.17
CCCC#Cc1cnc2c(c1)C(=O)N([C@H](C)CO)C[C@@H](C)[C@@H](CN(C)C(=O)Nc1ccccc1OC)O2	4.88% (inactive)	7.2	-1.58
COc1ccc2c3c(n(C)c2c1)[C@H](CO)N(C(=O)Cc1ccccc1)CC31CCN(C)CC1	4.41% (inactive)	5.73	-1.31
O=C(NCc1ccccc1Cl)NC(=O)c1csc([N+](=O)[O-])c1	12.9% (inactive)	2.99	1.52
COc1cccc(-c2ccc([C@H]3[C@H](CO)N4CCCCN(S(=O)(=O)c5cccs5)C[C@@H]34)cc2)c1	-0.886% (inactive)	-0.41	0.565
Fc1cccc2ncnc(OCc3ccccc3)c12	-30.9% (active)	-18	-2.44
COc1cccc(S(=O)(=O)N2CC3(CCN(C)CC3)c3c(n(C)c4cc(OC)ccc34)[C@H]2CO)c1	-0.483% (inactive)	-1.36	0.12
Cc1cccc(NC(=O)Nc2ccc3c(c2)OCO3)n1	0.76% (inactive)	7.09	-5.02
CC1CCCN(c2ccc(C(=O)NCCc3ccccc3)cn2)C1 (stereo not drawn)	-19.9% (active)	-8.59	0.765
CCCSC1=C(C#N)C(c2ccccc2C)C(C(=O)OC)C(=O)N1 (stereo not drawn)	-10.9% (inactive)	-3.33	-1.26
O=C1NCCOCc2cn(nn2)CC[C@@H]1Cc1ccccc1	4.08% (inactive)	6.55	-0.105
O=C(NC(=S)Nc1ccc(Cl)cc1Cl)C1CC1	-7.95% (inactive)	-11.5	2.17
CCC(=O)N[C@H]1CC[C@@H](CC(=O)NCC2CC2)O[C@@H]1CO	3.28% (inactive)	7.08	3.11
COc1ccc2c3c(n(C)c2c1)[C@H](CO)N(S(=O)(=O)c1ccc(C)cc1)CC31CCN(C(=O)c2ccccn2)CC1	-3.17% (inactive)	-3.75	3.99
CC1CCN(C(=S)NC(=O)c2ccccc2Br)CC1	6.21% (inactive)	4.62	-0.105
O=C(NC1CCCCC1)N1CC2(C1)[C@H](c1ccccc1)[C@@H](CO)N2S(=O)(=O)Cc1ccccc1	-0.158% (inactive)	-18.2	1.15
Cc1noc(C)c1S(=O)(=O)Nc1ccc2c(c1)CC(=O)N([C@H](C)CO)C[C@@H](C)[C@@H](CN(C)Cc1ccncc1)O2	-1.08% (inactive)	6.97	0.021
Cc1ccccc1NC(=O)CCOc1ccccc1	6.54% (inactive)	-4.25	2.04
